# The source holds several records for some structures; these can differ, active in one and inactive in another. The source made the active and inactive calls. How the source made its calls: active means hit-call score of the fitted dose curve at least 0.9, where 1 is the maximum; inactive means score below 0.9.
# Experiment: BSK_KF3CT_SRB: Viability Assessment in the BioMAP Diversity Plus: KF3CT Assay (AID 2283069);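 further: fitted for both signal gain and loss against DMSO baseline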
# Details: primary human keratinocytes with fibroblasts
# Description: BSK_KF3CT is a cell-based, multiplexed-readout assay that uses keratinocytes and foreskin fibroblasts, a human skin primary cell co-culture, with measurements taken at 24 hours after chemical dosing in a 96-well plate.BSK_KF3CT_SRB is an assay component measured in the BSK_KF3CT assay. It measures 0.1% sulforhodamine related to cell death using Sulforhodamine staining technology.Data from the assay component BSK_KF3CT_SRB was analyzed into 1 assay endpoint. This assay endpoint, BSK_KF3CT_SRB, was analyzed with bidirectional fitting relative to DMSO as the negative control and baseline of activity. Using a type of viability reporter, gain or loss-of-signal activity can be used to understand changes in the signaling. Furthermore, this assay endpoint can be referred to as a primary readout, because this assay has produced multiple assay endpoints where this one serves a signaling function. To generalize the intended target to other relatable targets, this assay endpoint is annotated to the cell morphology intended target family, where the subfamily is cell conformation.
# The levels of cell surface (or secreted, indicated by the prefix "s") biomarker endpoints were measured by ELISA. Overt cytotoxicity to cells in confluent adherent cultures (all systems other than the BT system) was assessed by measuring total protein levels using sulforhodamine B (SRB) staining in parallel cultures at the time of biomarker measurements, indicated as SRB endpoints. For proliferation assays for adherent cell types, individual cell types are cultured at sub-confluence and relative cell numbers quantified by SRB staining at time points optimized for each system (48 h: 3C and CASM3C systems; 72 h: BT and HDF3CGF systems; 96 h: SAg system). SRB was performed by staining cells with 0.1% SRB after fixation with 10% TCA and reading wells at 560 nm.Viability and proliferation of PBMC (T cells) was quantified by Alamar Blue reduction for the SAg and BT systems. For PBMC viability (referred to as PBMC Cytotoxicity within the assay endpoint names), cells were plated (75,000/well in a 96-well plate) and then chemical samples added for 1 h before addition of activators, SEB and TSST-1 (20 ng/mL final concentration each). Cells were incubated for 90 h. Then, Alamar Blue (20 uL/well) (Invitrogen, Cat DAL1100) was added for 6 h, and the plates were read with a fluorescence microplate reader at 546/580 nm (excitation/emission). For PBMC proliferation, cells were plated and activated as above but incubated for only 16 h prior to addition of Alamar Blue. Plates were read after 6 h.
SMILES,outcome,AC50
O=C(O)CCC(F)(F)C(F)(F)C(F)(F)C(F)(F)C(F)(F)C(F)(F)F,inactive,–
CCCCCCCCCCCCCCC,inactive,–
CN(C)CCOC(c1ccccc1)c1ccccc1,inactive,–
O=C(O)C(F)(F)OC(F)(F)C(F)(F)OC(F)(F)C(F)(F)OC(F)(F)C(F)(F)C(F)(F)C(F)(F)F,inactive,8.04 µM (active)
Cc1[nH]nc2c1N=C(c1ccccc1Cl)c1cc([N+](=O)[O-])ccc1N2,inactive,–
CCCCC(CC)C(=O)O (stereo not given),inactive,–
CN(C)c1ccc(C(=C2C=CC(=[N+](C)C)C=C2)c2ccccc2)cc1,–,0.318 µM (active)
O=C(NCc1ncc(C(F)(F)F)cc1Cl)c1c(Cl)cccc1Cl,inactive,–
CCCCc1oc2ccccc2c1C(=O)c1cc(I)c(OCCN(CC)CC)c(I)c1,–,9.02 µM (active)
O=S(=O)(O)C(F)(F)C(F)(F)C(F)(F)C(F)(F)C(F)(F)C(F)(F)C(F)(F)C(F)(F)C(F)(F)C(F)(F)F,inactive,–
Clc1ccc(Nc2nnc(Cc3ccncc3)c3ccccc23)cc1,inactive,–
C=COC(=O)C(C)(C)CCCCCC,–,34.4 µM (active)
CC(=O)Nc1ccc(O)cc1,inactive,–
C=CC(C)(CCC=C(C)C)OC(C)=O (stereo not given),inactive,–
O=C(CCCN1CCC(O)(c2ccc(Cl)cc2)CC1)c1ccc(F)cc1,inactive,–
OCC(CO)(CBr)CBr,inactive,–
COCN(COC)c1nc(N(COC)COC)nc(N(COC)COC)n1,inactive,–
C[C@]12CC[C@@H]3c4ccc(O)cc4CC[C@H]3[C@@H]1C[C@@H](O)[C@@H]2O,inactive,–
OCC(F)(F)C(F)(F)C(F)(F)C(F)(F)C(F)(F)C(F)(F)C(F)(F)C(F)(F)C(F)(F)C(F)(F)C(F)(F)F,inactive,–
CN(CCO)S(=O)(=O)C(F)(F)C(F)(F)C(F)(F)C(F)(F)C(F)(F)C(F)(F)C(F)(F)C(F)(F)F,inactive,–

SMILES,outcome,AC50
CN(Cc1cnc2nc(N)nc(N)c2n1)c1ccc(C(=O)N[C@@H](CCC(=O)O)C(=O)O)cc1,inactive,–
CCCCCCCCCCCCCCCCCC[N+](C)(C)Cc1ccccc1,–,2.62 µM (active)
O=C(c1ccccc1)c1ccccc1,inactive,–
Cc1ccc(N=Nc2c(O)ccc3ccccc23)c(C)c1,inactive,–
OCCN1CN(CCO)CN(CCO)C1,inactive,–
CC(C)(C)c1ccc(O)c(O)c1,inactive,–
NC(=NCCCCCCN=C(N)/N=C(\N)Nc1ccc(Cl)cc1)/N=C(\N)Nc1ccc(Cl)cc1,–,4.79 µM (active)
CCCCC(CC)C(=O)OCCOCCOCCOCCOC(=O)C(CC)CCCC (stereo not given),inactive,–
Oc1c(Cl)cc(Cl)cc1Sc1cc(Cl)cc(Cl)c1O,inactive,–
CCCCCc1ccc(O)cc1,–,12.4 µM (active)
CCCCCCCCCCCCOS(=O)(=O)O,–,33.7 µM (active)
O=C1c2ccc(O)c(O)c2C(=O)c2c(O)ccc(O)c21,inactive,–
O=C(O)CCC(F)(F)C(F)(F)C(F)(F)C(F)(F)C(F)(F)F,inactive,–
C=CC(=C)CC/C=C(\C)CCC=C(C)C,inactive,–
Oc1cc2ccccc2cc1O,inactive,–
COc1cccc(O)c1,inactive,–
Cc1ccc(C(=O)c2ccccc2)cc1,inactive,–
O=C1NS(=O)(=O)c2ccccc21,inactive,–
CS(=O)(=O)c1ccc([C@@H](CC2CCCC2)C(=O)Nc2cnccn2)cc1Cl,inactive,–

# — PubChem BioAssay (EPA / NIEHS)
